Test results taken from PubChem BioAssay (NCI).
The panel holds about 83,000 compounds, 20% with a hit somewhere; the sample as a whole holds those more often.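 Plates (96-well) were seeded with cells, treated with compound at one concentration, and incubated for 48 hours before percent growth was determined.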 The source made the active and inactive calls. How the source made its calls: active means growth percent below 10; inactive means the rest.

Experiments:
Assay in all cases: NCI-60 one-dose screen, 48 h (100 = growth as untreated, 0 = no growth, -100 = all killed)
Conditions in all cases: 10 µM unless noted
[1] = system: HCT-15 colon
[2] = system: HT29 colon
[3] = system: SNB-75 CNS
[4] = system: SNB-19 CNS
[5] = system: U251 CNS
[6] = system: PC-3 prostate
[7] = system: SK-MEL-5 melanoma
[8] = system: UACC-62 melanoma
[9] = system: LOX IMVI melanoma
[10] = system: SK-MEL-28 melanoma
[11] = system: EKVX NSCLC
[12] = system: SN12C renal
[13] = system: UO-31 renal
[14] = system: TK-10 renal
[15] = system: ACHN renal
[16] = system: CAKI-1 renal
[17] = system: CCRF-CEM leukemia
[18] = system: MOLT-4 leukemia
[19] = system: SK-MEL-2 melanoma
[20] = system: A498 renal

Measured: growth

O=C1Nc2cc(-c3ccc(NC(=O)c4ccccc4)cc3)ccc2/C1=C/c1ccc[nH]1
inactive: [1] 87.9% | [2] 109% | [3] 99% | [4] 98.8% | [5] 90.2% | [6] 101% | [7] 103% | [8] 98.4% | [9] 96.2% | [10] 119% | [11] 51.1% | [12] 101% | [13] 71.6% | [14] 113% | [15] 95.8% | [16] 100% | [17] 92.4% | [18] 92.8%

O=S(=O)(NCCNc1nccc(-c2c(-c3cccc(O)c3)nc3occn23)n1)c1ccc(Cl)cc1
inactive: [1] 113% | [2] 62.9% | [3] 109% | [4] 118% | [5] 110% | [6] 96.5% | [7] 52.2% | [8] 19.2% | [9] 72.3% | [10] 48.2% | [19] 83.4% | [11] 125% | [13] 110% | [14] 143% | [15] 98.5% | [16] 79.6% | [17] 106% | [18] 103%

N#C/C(=C\c1ccc(Cl)cc1)n1nnc2cc(F)c(F)cc21
inactive: [3] 15.9% | [4] 34.5% | [5] 18.1% | [6] 30.9% | [8] 21% | [10] 29.6% | [19] 38.6% | [11] 59.3% | [14] 16.9% | [16] 18%
active: [1] 2% | [2] 9.95% | [7] 8.38% | [9] -63.5% | [13] -17.5% | [15] 9.15% | [17] -8.83% | [18] 1.3%

Oc1ccc(OCCOc2ccc(O)cc2)cc1
active: [13] 4.76% | [15] 6.65%
inactive: [1] 38.4% | [2] 86.9% | [3] 73.8% | [4] 79.2% | [5] 49.5% | [6] 55.7% | [7] 26.8% | [8] 22.5% | [9] 36.4% | [10] 102% | [11] 75.4% | [12] 59.6% | [14] 87.9% | [16] 11.4% | [20] 100% | [17] 58.8% | [18] 60.8%

CN1CCN(CCNc2nccc(-c3c(-c4cccc(O)c4)nc4sccn34)n2)S1(=O)=O
active: [8] 3.85%
inactive: [1] 50.6% | [2] 43.9% | [3] 54.2% | [4] 115% | [5] 94.2% | [6] 68.5% | [7] 33% | [9] 23.8% | [10] 15% | [11] 99.1% | [12] 70.3% | [13] 56.2% | [14] 94.1% | [15] 37.4% | [16] 61.8% | [20] 119% | [17] 76.7%

CCN(c1ccccc1)S(=O)(=O)c1cc([N+](=O)[O-])ccc1Cl
inactive: [1] 75.7% | [2] 63% | [3] 66.2% | [4] 85% | [5] 59.2% | [6] 76.8% | [7] 45.3% | [8] 57.5% | [9] 52.4% | [10] 88.8% | [19] 46.2% | [11] 88.3% | [13] 53.9% | [14] 107% | [15] 79.9% | [16] 48.1% | [20] 71.9% | [17] 52%

COc1ccc2c(c1)oc1c(C)c3c(c(C)c12)C(=O)N(N)C3=O
inactive: [1] 41.9% | [4] 46.2% | [5] 13.6% | [6] 54.1% | [8] 43.6% | [9] 43.4% | [10] 51% | [19] 93% | [11] 49.1% | [16] 34.2% | [17] 55.8% | [18] 17.4%
active: [2] 6.15% | [3] -55.9% | [7] 4.46% | [13] -45.8% | [14] -4.02% | [15] -23.7% | [20] -7.39%

CCOc1ccc(Nc2nc(-c3ccc4c(c3)NC(=O)CO4)cs2)cc1
active: [7] -11.2% | [18] 6.58%
inactive: [1] 51.3% | [2] 62% | [3] 56.8% | [4] 81.4% | [5] 66.8% | [6] 24.6% | [8] 52.1% | [9] 43.9% | [10] 33.6% | [11] 89% | [12] 78.6% | [13] 63.7% | [14] 85.5% | [15] 52.3% | [16] 108% | [20] 103% | [17] 32.9%
